Assay outcomes from PubChem BioAssay.
ST2 IL33 inh = inhibitors of human ST2 (IL1RL1) binding to IL-33; Q01638; AlphaLISA ST2-Fc/biotin-IL-33 interaction, 1 h; inhibition, % for hits at 17 µM; 78,000 compounds, 2.3% hits; in the data active means inhibition above about 30%
An asterisk follows results filed as active; i = inactive. Many of the other results were omitted from the sample, so hits are more common in it than they were.

SMILES | ST2 IL33 inh
O=C(/C=C(/c1ccccc1)N1CCOCC1)c1ccc([N+](=O)[O-])cc1 | 39%*
Cc1ccc(N2NC(=O)/C(=C/c3ccc(OCc4ccccc4)cc3)C2=O)cc1Cl | i
O=C1CC(c2ccccc2)CC2=C1C(c1ccccc1Br)Nc1ccccc1N2 (stereo unspecified) | i
Cc1c(C(C)NCc2ccc(F)c(F)c2)cnn1-c1ccccc1 (stereo unspecified) | i
Cc1ccc(-n2c(SCC(=O)Nc3cccc(C(F)(F)F)c3)nc3c(c2=O)SCC3)cc1 | i
COc1ccc(N=Cc2c(O)ccc3oc4c(c23)CCCC4)cc1 | 40%*
Cc1ncc2c(c1CNC(=O)/C=C/c1cccs1)CCN(C(=O)COc1ccccc1)C2 | i
COC(=O)C1C(=O)C2=C(CC1C)NC(C)=C(C(=O)OC(C)C)C2c1ccc(OC)cc1OC (stereo unspecified) | i
